Rows were chosen to be rich in hits. Some 1.4% of all compounds tested hit in one or more screens of this group.
Mtb MenB inh: inhibitors of Mycobacterium tuberculosis MenB enzyme. MenB enzyme assay, absorbance read-out. P9WNP5. hit rate 0.43% among 100,000. inhibition, % (no concentration beside the values); in the data active means inhibition above about 21%, passing the limit was not always enough
Polio RdRp inh: inhibitors of poliovirus RNA polymerase binding and polymerization; P03300; hit rate 0.66% among 150,000; % elongation, % (compound at 16.7 µg/mL); AID 588519; poliovirus polymerase elongation, fluorescence polarization; hits give low values; in the data active means % elongation below about 90%
Target sequence (P03300 1749-2209 limits assumed): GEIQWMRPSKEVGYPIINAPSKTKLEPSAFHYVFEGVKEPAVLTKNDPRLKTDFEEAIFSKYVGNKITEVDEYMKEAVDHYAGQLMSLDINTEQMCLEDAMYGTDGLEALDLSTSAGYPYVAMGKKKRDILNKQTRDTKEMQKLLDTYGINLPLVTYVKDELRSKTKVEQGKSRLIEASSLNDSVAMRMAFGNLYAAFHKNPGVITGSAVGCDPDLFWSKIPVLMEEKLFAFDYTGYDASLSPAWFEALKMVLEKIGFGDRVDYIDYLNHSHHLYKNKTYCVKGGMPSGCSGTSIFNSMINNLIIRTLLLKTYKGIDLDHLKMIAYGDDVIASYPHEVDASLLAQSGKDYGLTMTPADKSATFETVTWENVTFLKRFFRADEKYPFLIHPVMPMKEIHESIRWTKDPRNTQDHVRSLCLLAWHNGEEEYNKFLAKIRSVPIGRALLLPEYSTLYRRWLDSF
Mtb MbtI inh: blocks the Mycobacterium tuberculosis siderophore enzyme MbtI | inhibition, % (no concentration beside the values) | purified MbtI enzyme, fluorescence intensity read-out | hit rate 0.89% among 100,000 | AID 493033 | P9WFX0; in the data active means inhibition mostly above about 56%, no sharp cut-off; inactive means mostly below about 77%
AID504770: E. coli YBA685 growth inhibition, screen for V. cholerae RctB inhibitors; E. coli YBA685 rctB-dependent plasmid, OD600 growth, 3 h; hits give low values; z-score (concentration not given with the values); hit rate 0.27% among 130,000; in the data active means z-score below about -2, passing the limit was not always enough
Active calls of the source: *; x = not tested or not shown.

SMILES | Mtb MenB inh | Polio RdRp inh | Mtb MbtI inh | AID504770
COc1ccc(N=C2C(=O)Nc3ccc(Br)cc32)cc1 | -2.6 | 98.0 | 0.4 | -0.95
C1=CCC2NC(C1)Cc1ccccc12 (configuration not stated) | 29.3* | 103.0 | -1.1 | -0.25
CCn1ncc(Cl)c(Cl)c1=O | -12.8 | 77.0* | x | -1
Cc1ccc(C(=O)N/C(=C/c2ccco2)C(=O)Nc2ccc(C(=O)O)cc2)cc1 | -1.8 | 102.0 | 19.1 | -0.4
COc1ccc(C2c3cc(OC)c(OC)cc3CC(=O)N2NC(=O)c2ccco2)cc1 (configuration not stated) | 10.0 | 100.0 | -4.2 | -0.1
CC(=O)N(c1ccc(Cl)cc1)C1C=CS(=O)(=O)C1 (configuration not stated) | x | x | x | -2.5*
Cc1cc(-c2ccc(S(=O)(=O)N3CCC(C)CC3)cc2)on1 | -22.2 | 103.0 | -18.3 | -0.25
Cn1ccnc1P(=S)(c1nccn1C)N1CCOCC1 | -1.2 | 80.0* | 87.4* | -0.2
O=C(Nc1ccc(N2C(=O)C=CC2=O)cc1Cl)c1ccco1 | 11.3 | 99.0 | 96.2* | -0.3
Cc1nc(C(=O)Oc2ccc(Cl)cc2)sc1C(=O)Oc1ccc(Cl)cc1 | -7.5 | 42.0* | 55.2 | 0
CC(C)Cc1nn2c(=O)cc(COC(=O)c3ccc4c(c3)OCO4)nc2s1 | x | 73.0* | x | x
O=c1c2c(nc3n1CCC3)sc1c(O)c(Br)ccc12 | 37.9* | 100.0 | 10.4 | 1.05
CSc1cccc(N2C(=O)C=CC2=O)c1 | x | x | x | -2.15*
O=C1C=CC(=O)C(Nc2ccccc2)=C1 | x | 100.0 | 98.7* | -0.2
O=C1CSCc2ccccc21 | -15.4 | 101.0 | 15.3 | 0.1
CC(C)N(CC(=O)c1cccs1)Cc1ccccc1 | -8.3 | 98.0 | 100.2* | 1.45
COc1ccccc1N1C(=O)NC(=O)/C(=C\C=C\c2ccco2)C1=O | -183.2 | 99.0 | 72.8* | -0.6
Cc1nc2sccn2c1-c1nc(-c2ccc(Br)o2)c(C(=O)c2ccc3c(c2)OCCO3)s1 | 3.6 | 107.0 | 98.0* | 0.3
CC(C)C(=O)NCCc1c[nH]c2ccccc12 | -9.4 | 101.0 | -23.8 | -0.5
CC1COc2c(N3CCN(C)CC3)c(F)cc3c(=O)c(C(=O)O)cn1c23 (configuration not stated) | -10.8 | 104.0 | -25.2 | -5.15*
CCOC(=O)c1c(CN2CCOCC2)n(C)c2ccc(O)cc12 | -1.5 | 68.0* | x | 0.65
CN1C(=O)C(=Cc2cccs2)C(=O)N(C)C1=S | -8.7 | 103.0 | 16.4 | -0.75
CCC(c1nnc(SC/C(O)=C(\C#N)c2nc3ccccc3[nH]2)n1Cc1ccccc1)N(C)C (configuration not stated) | -2.8 | 99.0 | 8.7 | 0.25
O=C(O)Cn1cc(C=C2C(=O)NC(=S)NC2=O)c2ccccc21 | -55.2 | 102.0 | 100.2* | 0
COC(=O)Cn1cnc2c(cnn2-c2ccccc2)c1=O | x | x | x | -0.35
SMILES | Mtb MenB inh | Polio RdRp inh | Mtb MbtI inh | AID504770
O=c1c2ccccc2nc(-c2ccco2)n1-c1nccs1 | 41.6* | 101.0 | 26.9 | 0.15
Cc1cc(NS(=O)(=O)c2ccc(N3C(=O)C=CC3=O)cc2)no1 | 11.8 | 98.0 | 93.0* | 2.25
O=C1C=CC(=O)c2c(Cl)ccc(Cl)c21 | -23.1 | 101.0 | 92.5 | -2.05*
O=c1c2c(F)c(F)c(F)c(F)c2on2c3c(cc12)CCCC3 | -9.8 | 87.0* | -12.4 | 0.35
O=C(O)C(=O)/C=C(\O)c1ccccc1 | x | x | x | 1.1
O=c1c(Cl)c(Cl)cnn1CN1CCN(Cc2ccc3c(c2)OCO3)CC1 | -12.7 | 100.0 | -3.0 | 0.85
O=C(CSc1nnc(-c2cccs2)o1)Oc1ccccc1 | x | 94.0 | x | x
C/C(=N\NC(=S)NC1CCCCC1)c1ccc(O)cc1 | -5.5 | 92.0 | 90.3* | -0.1
O=C(NCCSc1nnnn1-c1ccccc1)c1ccccc1 | -13.3 | 103.0 | -4.5 | 0.25
CC(C)(C)c1cc2ncnc(NCc3ccc4c(c3)OCO4)c2s1 | x | x | x | -0.45
CCC(C)N=Cc1c(O)n(-c2ccccc2)c(=O)[nH]c1=O (configuration not stated) | -3.0 | 96.0 | 101.8* | -0.65
CS(=O)(=O)N1CCCc2cc(C(=O)NCC(=O)Nc3ccc(F)c(F)c3)ccc21 | 7.1 | 107.0 | 5.2 | 0.15
CCS(=O)(=O)N1CCC(Oc2ccc(-n3cnnn3)cc2)CC1 | 7.7 | 98.0 | -8.1 | -1
Cc1ccc(C)n1-c1cc(Cl)ccc1C(=O)O | -5.7 | 84.0* | 24.8 | 1.1
Cc1ccc2nc(NC(=O)Cn3cccc3)sc2c1 | x | x | x | 0.35
CC(=O)c1ccc(NC(=O)C2=CC(c3ccc4c(c3)OCO4)=NS(=O)(=O)N2C)cc1 | x | 108.0 | x | x
CCn1c(C(C)Oc2ccc(Cl)cc2)n[nH]c1=S (configuration not stated) | -15.8 | 103.0 | 88.8* | 1.7
CC(Sc1ncnc2sc3c(c12)CCCC3)C(=O)O (configuration not stated) | -1.6 | 100.0 | x | -3.4*
S=c1sc2ccccc2n1CN1CCN(c2ccccn2)CC1 | -29.9 | 99.0 | 145.4 | -0.35
Cc1cc2ncn(S(=O)(=O)c3ccc(S(=O)(=O)NCC4CCCO4)cc3)c2cc1C (configuration not stated) | 16.3 | 100.0 | -4.5 | 0.25

Screens (PubChem)
